NPC1 prom act = NPC1 promoter activation; Huh7 NPC1 promoter luciferase reporter, 24 h; Potency, µM (titrated, usually from 9.22 µM), for the others: at the highest dose activation, actives largely listed as activators; actives 2.4% (n = 320,000); AID 485313; further: % of control where 0% means no effect; nearly all actives have a fitted effect of over 60% in size
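Readout is luciferase luminescence, reflecting NPC1 promoter activation in stably transfected Huh7 cells after 24 h compound exposure at 37 °C in reduced-serum medium with 10% FBS.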
SMN2 splice up = increases expression of the SMN2 splice variant; HEK293 SMN2-luciferase splicing reporter, luminescence, 30-36 h; Potency, µM (highest dose often 46.1 µM), for inactives: at the highest dose activity change, positive = activation, hits mostly activators; actives 2.8% (n = 210,000); AID 1458; further: % of control where 0% means no effect; nearly all actives have a fitted effect of over 55% in size
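HEK293 cells carry an SMN2 minigene-luciferase reporter in which exon 7 inclusion puts luciferase in frame. Cells were seeded at 2000 cells/well, attached for 10-12 hours, then exposed to compounds for 30-36 hours at 37C before ONE-Glo luminescence.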
FLuc modulator = inhibits or activates purified firefly luciferase, miR-21 counter-screen | P08659 | purified FLuc, Km substrates, luminescence inhibition | Potency, µM (top dose mostly 57.5 µM), inactives show top-dose activity change, negative = inhibition, most hits filed as inhibitors | actives 6.9% (n = 360,000);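 further: plate controls were vehicle for no effect and reference inhibitor for full effect; nearly all actives have a fitted effect of over 55% in size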
Target sequence (P08659 whole entry, looked up): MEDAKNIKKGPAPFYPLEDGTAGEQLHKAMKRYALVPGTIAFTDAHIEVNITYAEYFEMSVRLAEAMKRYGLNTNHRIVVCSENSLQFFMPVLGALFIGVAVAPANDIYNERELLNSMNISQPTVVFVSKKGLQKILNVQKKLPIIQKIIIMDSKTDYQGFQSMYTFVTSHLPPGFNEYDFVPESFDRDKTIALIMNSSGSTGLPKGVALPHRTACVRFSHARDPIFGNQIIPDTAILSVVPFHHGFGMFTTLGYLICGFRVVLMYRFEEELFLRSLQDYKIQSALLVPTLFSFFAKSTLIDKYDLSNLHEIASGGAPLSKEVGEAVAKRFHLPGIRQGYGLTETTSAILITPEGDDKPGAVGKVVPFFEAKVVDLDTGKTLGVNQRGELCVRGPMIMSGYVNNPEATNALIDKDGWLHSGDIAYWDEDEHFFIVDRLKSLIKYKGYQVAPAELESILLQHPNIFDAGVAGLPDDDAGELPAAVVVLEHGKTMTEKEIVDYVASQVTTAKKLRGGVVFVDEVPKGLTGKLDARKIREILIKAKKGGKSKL
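Purified P. pyralis luciferase, 10 nM final, with Km-level 10 uM D-luciferin and 10 uM ATP in 50 mM Tris acetate pH 7.5, 10 mM Mg acetate, 0.01% Tween-20, 0.05% BSA; 6-point qHTS titration about 60 µM downward; luminescence read.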
Rab9 promoter act = activators of Rab9 promoter; actives 2.8% (n = 320,000); Huh7 Rab9 promoter-luciferase reporter, luminescence, 24 h; AID 485297; Potency, µM (doses to about 9.22 µM), without a hit: at the top dose activation, negative = inhibition, most hits filed as activators; further: % of control where 0% means no effect; nearly all actives have a fitted effect of over 60% in size
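Rab9 promoter-driven luciferase in stably transfected Huh7 cells; 1500 cells/well rested 2 h, exposed to compound in DMSO for 24 h at 37 °C, 5% CO2. Luminescence read 10 min after adding luciferase reagent at ambient temperature.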
KinaseGlo FLuc = counter-screen: inhibitors of Kinase-Glo firefly luciferase; Q27757; Kinase-Glo luciferase, ATP luminescence, 8 min; Potency, µM (series often up to 38.3 µM), for inactives: at the highest dose activity change, negative = inhibition, usual class: inhibitors; actives 0.28% (n = 200,000); further: on the % scale 0 is the no-effect control and ±100 the full control effect; nearly all actives have a fitted effect of over 60% in size
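Recombinant Kinase-Glo luciferase, 10 uM ATP (linear range), luciferin; imidazole pH 7.2 / KCl / MgCl2 / Tween / BSA buffer; 8 min RT; luminescence.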
ELG1 genotoxic = genotoxicity induction in ELG1-luciferase HEK293T cells; Potency, µM (titrated, usually from 46 µM), for the others: at the top dose activity change, positive = activation, most hits filed as activators; AID 504466; HEK293T ELG1-luciferase reporter, luminescence, 16 h; actives 1.3% (n = 330,000); further: % of control where 0% means no effect; nearly all actives have a fitted effect of over 60% in size
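Cells (2,000/well) expressing the ELG1-luciferase fusion are dosed by pin tool and kept 16 hr at 37 °C, 5% CO2. Signal comes from ONE-Glo luciferase reagent after 30 min at room temperature.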
The depositor's hits bear a star; ? = inconclusive; nt = no result shown; [ ] = another dose, or the depositor's remark. Rows were chosen to be rich in hits. Some 7.4% of all compounds tested hit in one or more screens of this group. The call rests on the fitted dose curve; in most records, active means well fitted curve in the direction sought with a large enough effect; inconclusive means small, poorly fitted or top-dose-only effect, or another doubt; inactive means no such curve, though single readings can be large; an effect the other way counts as inactive or inconclusive. Potency means the concentration at half of the fitted maximal effect.

SMILES | NPC1 prom act | SMN2 splice up | FLuc modulator | Rab9 promoter act | KinaseGlo FLuc | ELG1 genotoxic
c1ccc(-c2cc3n(c2)CCc2ccccc2-3)cc1 | 3.5µM* | 11µM* | 4.8µM* | 3.2µM* | -1% | -6%
O=C(COC(=O)c1cncc(Br)c1)Nc1ccc2c(c1)OCO2 | -15% | 16% | 1% | 9% | 1% | -3%
O=C1CC(c2ccc(F)cc2)c2c(c3ccccc3[nH]c2=O)O1 (stereo not drawn) | nt | -13% | -15% | nt | nt | nt
COc1ccc(S(=O)(=O)N2CCCCC2)cc1NC(=O)c1ccc(Cl)nc1 | -3% | nt | 6% | -5% | nt | -3%
Cc1nn(C)c(C(=O)N2CCc3ccccc32)c1Br | -5% | -4% | 0% | 2% | 2% | -3%
COc1ccc(-c2cc(C(=O)N/N=C\c3cc(OC)c(OC)c(OC)c3)[nH]n2)cc1 | nt | nt | nt | nt | -3% | nt
Cc1ccc2nc(-c3ccc(NC(=O)CCN4C(=O)c5ccccc5C4=O)cc3)sc2c1 | 0.4µM* | 0.32µM* | 1.5µM* | 0.25µM* | -4% | 1µM*
O=C(c1cc(-c2ccc(O)cc2)on1)N1CCCC1 | 0.45µM* | nt | 6µM* | 0.4µM* | nt | 4.6µM*
CCCc1c(C(=O)N/N=C/C(C)=C/c2ccccc2)nnn1-c1nonc1N | 13% | nt | 2.4µM* | 14% | nt | 7%
CC(=O)c1cccc(NC(=O)COC(=O)c2ccc3c(c2)OCO3)c1 | 1% | nt | 3% | -1% | nt | 2%
O=C1c2cccc3cccc(c23)C(=O)N1CC1CCN(CC(O)COc2ccc3ccccc3c2)CC1 (stereo not drawn) | ? | 10% | 12µM* | 0% | -2% | 8%
c1ccc(Nc2cccc(Nc3ccccc3)n2)cc1 | 17% | -22% | 19µM* | ? | -1% | ?
CC(C)C(NC(=O)c1ccc2c(c1)OCCO2)c1nc2ccccc2[nH]1 (stereo not drawn) | -9% | nt | -1% | -7% | nt | ?
COc1ccc(CCNC(=O)C2CC(c3cccc([N+](=O)[O-])c3)=NO2)cc1 (stereo not drawn) | ? | ? | 15µM* | ? | 10% | 18%
CC(=O)C1=C(NC(=O)c2ccc(F)cc2)CC2C1C2(C)C (stereo not drawn) | 1% | -16% | 21µM* | 13% | -2% | -4%
CC(=O)c1cccc(Nc2ncnc3c2cnn3-c2cccc(Cl)c2)c1 | nt | nt | -15% | nt | nt | nt
CCOc1ccc(C(C)(C)C)cc1S(=O)(=O)Nc1ccncc1 | 3% | nt | -2% | -2% | nt | 2%
Cc1cc(=O)[nH]c2nnc(SCc3ccccc3F)n12 | nt | nt | -13% | nt | nt | nt
Clc1ccc(-c2nnc3sc(-c4ccc(Br)o4)nn23)c(Cl)c1 | -3% | -3% | 7% | -6% | -1% | 1%
COc1ccc(C2CC2/C(C)=N/OC(=O)c2ccc(F)cc2)cc1 (stereo not drawn) | 3% | 3% | ? | 2% | 4% | 3%
O=C(N/N=C/c1ccc([N+](=O)[O-])o1)c1cc(-c2cccc(Br)c2)nc2ccccc12 | 0% | -64% | 4.8µM* | 23% | -7% | -3%
Cc1ccc(CNC(=O)C(=O)NCC(c2ccco2)S(=O)(=O)c2ccc(C)cc2)cc1 (stereo not drawn) | nt | nt | -2% | nt | nt | nt
Cc1ccc(C(=O)NC(=S)Nc2nc(-c3cccc([N+](=O)[O-])c3)cs2)c(Cl)c1 | 2% | -38% | 6% | 6% | -1% | 9%
CC(Oc1ccc(C(=O)NCCc2ccccc2)cc1)C(=O)O (stereo not drawn) | 8% | -7% | -19% | 1% | -6% | 2%
Cc1nc2cc(-c3ccc(Cl)cc3)nn2c(C)c1CCC(=O)NC(C)c1ccc2c(c1)OCCO2 (stereo not drawn) | 5% | -73% | 15µM* | -3% | 0% | -9%
CC(C)CSc1nsc(N)n1 | ? | 20% | ? | ? | -3% | 16µM*
CC(=O)N/N=C/c1cc(C)n(-c2ccc(Br)cc2)c1C | 5% | -13% | -18% | 10% | 2% | 0%
CCC(=O)Nc1cccc(NC(=O)COc2ccc(OC)cc2)c1 | -2% | 15% | 15µM* | -1% | 1% | ?
CC(=O)Nc1cc(C(=O)OCC(=O)c2ccccc2)ccc1C | 3.2µM* | 10µM* | 19µM* | 4.5µM* | -3% | 15µM*
